Bioassay records deposited in PubChem by National Center for Advancing Translational Sciences (NCATS).
An excerpt weighted towards active compounds, which were near 19% of everything screened.
SW480 rereplic: A quantitative high throughput screen for small molecules that induce DNA re-replication in SW480 colon adenocarcinoma cells | SW480 DNA re-replication, Hoechst DNA content imaging, 48 h | Potency, µM (top dose mostly 46.1 µM), inactives show at the top dose re-replication activation, usual class: activators | 1.8% of 340,000 active | AID 624297, 2012; further: potency means the concentration at half of the fitted maximal effect; % of control where 0% means no effect; nearly all actives have a fitted effect of over 55% in size
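DNA re-replication was detected as more nuclei of elevated Hoechst intensity after 48 hr exposure to compound (23 nL pinned per well of 250 cells).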
DT40 TDP1 no CPT: qHTS for Inhibitors of human tyrosyl-DNA phosphodiesterase 1 (TDP1): qHTS in cells in absence of CPT; DT40 Tdp1-/- hTDP1 cells, no CPT, ATP luminescence, 48 h; 15% of 420,000 active; Potency, µM (highest dose often 46.2 µM), for the others: at the top dose activity change, negative = growth inhibition, actives largely listed as inhibitors; further: potency means the concentration at half of the fitted maximal effect; on the % scale 0 is the no-effect control and ±100 the full control effect; nearly all actives have a fitted effect of over 55% in size
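Chicken DT40 Tdp1-/- cells complemented with human TDP1, screened without camptothecin (DMSO vehicle only), 400 cells/well. Compounds pin-transferred, cells incubated at 37 °C for at least 48 hr. Growth read as ATP-dependent luminescence (CellTiter-Glo, 30 min at RT).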
IL-1B inflam inh: qHTS for Inhibitors of Inflammasome Signaling: IL-1-beta AlphaLISA Primary Screen; THP-1 LPS/ATP IL-1B secretion, AlphaLISA, 16 h; active compounds read low; activity change, % at 57.5 µM; 4.7% of 360,000 active; in the data active means activity change below about -50%; inconclusive means mostly about -30% to -49%; further: on the % scale 0 is the no-effect control and ±100 the full control effect
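Secreted IL-1B measured by AlphaLISA bead assay after 16 h compound exposure of THP-1 cells; compounds (final up to 57.5 uM) added 1 h before LPS (250 ng/mL) and ATP (1.25 mM) stimulation; lower signal means less secretion.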
DT40 TDP1 CPT: qHTS for Inhibitors of human tyrosyl-DNA phosphodiesterase 1 (TDP1): qHTS in cells in presence of CPT; chicken DT40 Tdp1-/-;hTDP1 cells + 20 nM CPT, ATP luminescence, 48 h; Potency, µM (series often up to 46.2 µM), for inactives: top-dose activity change, negative = growth inhibition, actives largely listed as inhibitors; 12% of 420,000 active; further: potency means the concentration at half of the fitted maximal effect; on the % scale 0 is the no-effect control and ±100 the full control effect; nearly all actives have a fitted effect of over 55% in size
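Chicken DT40 Tdp1-/- cells complemented with human TDP1, 400 cells/well, exposed to compounds plus 20 nM camptothecin for at least 48 h at 37 C; viability read as ATP content by CellTiter-Glo luminescence.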
MCF10A rereplic: A quantitative high throughput screen for small molecules that induce DNA re-replication in MCF 10a normal breast cells; MCF 10A DNA re-replication, Hoechst nuclear intensity, 48 h; Potency, µM (doses to about 46.1 µM), for inactives: at the top dose activity, positive = re-replication, actives largely listed as activators; 2.9% of 350,000 active; further: potency means the concentration at half of the fitted maximal effect; % of control where 0% means no effect; nearly all actives have a fitted effect of over 50% in size
BCR signal inh: qHTS Assay to Find Inhibitors of Chronic Active B-Cell Receptor Signaling; Potency, µM (series often up to 46.1 µM), inactives show top-dose activity change, negative = inhibition, most hits filed as inhibitors; ABC-DLBCL IkBa-CBG/CBR reporter, luminescence ratio, 4 h; 0.05% of 340,000 active; active means well fitted inhibition curve with a large enough effect in the signal ratio, with a control signal flat, not every such curve was filed as active; inconclusive means small, poorly fitted or top-dose-only effect, or effect the other way, or a change in a side signal; the % refers to the signal ratio;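 further: potency means the concentration at half of the fitted maximal effect; plate controls were basal doxycycline-induced cells for no effect and cells given 10 µM MG132 for full effect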
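TMD8 ABC-DLBCL cells carrying doxycycline-inducible green luciferase fused to IkappaBalpha plus unfused red luciferase were exposed to compounds (up to 46 uM) for 4 hrs at 37C. Activity came from the overlap-corrected green/red luminescence ratio.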
* = called active by the depositor; ? = inconclusive; nt = no result shown; [ ] = another dose, or the depositor's remark. Unless noted, the call rests on the fitted dose curve; in most records, active means well fitted curve in the direction sought with a large enough effect; inconclusive means small, poorly fitted or top-dose-only effect, or another doubt; inactive means no such curve, though single readings can be large; an effect the other way counts as inactive or inconclusive.

SMILES | SW480 rereplic | DT40 TDP1 no CPT | IL-1B inflam inh | DT40 TDP1 CPT | MCF10A rereplic | BCR signal inh
O=C(O)C/C(=C\c1cccc(NC(=O)c2ccccc2Cl)c1)c1nc2ccccc2s1 | 21% | ? | 49 | ? | -1% | -2%
Cc1ccc(-c2csc3ncnc(N4CCN(C)CC4)c23)cc1C | 12% | 12µM* | -15 | ? | 1% | 0%
CC(=O)Nc1ccc(-c2ccnc3c2CC(C(=O)Nc2cccnc2)O3)cc1 (centres undefined) | nt | 3.7µM* | -8 | 5.2µM* | nt | nt
Cc1ccc(N(C)S(=O)(=O)c2cccc(C(=O)Nc3ccc(C)cn3)c2)cc1 | -2% | ? | -17 | ? | 9% | 2%
CN(C)S(=O)(=O)N1CCC(Oc2cccc(C(=O)NCCC3=CCCCC3)c2)CC1 | 3% | ? | 0 | 16µM* | 3% | ?
Cc1c(CN2CCCC(CO)(Cc3cccc(Cl)c3)C2)cnn1C (centres undefined) | -4% | 12% | -14 | -22% | 3% | ?
CCN(CC1COc2ccccc2O1)C(=S)Nc1ccccc1 (centres undefined) | 4% | 2.8µM* | -2 | ? | 3% | 7%
CCn1cc(C(=O)N2CCN(c3cccc(C)c3C)CC2)c2cc(OC)c(OC)cc2c1=O | nt | 21µM* | nt | 21µM* | nt | nt
CCOC(=O)c1c(NC(=S)NCc2ccccc2)sc2c1CCN(C(=O)OCC)C2 | ? | ? | 39 | -25% | ? | 0%
CN(C)c1ccc(CN(C(=O)COc2ccccc2)C2CCS(=O)(=O)C2)cc1 (centres undefined) | -1% | -10% | -17 | -8% | 1% | -1%
Brc1cccc(-c2nn(-c3ccccc3)c3c2cnc2cc4c(cc23)OCO4)c1 | nt | -4% | nt | -1% | nt | nt
COc1ccc(NS(=O)(=O)c2ccc3[nH]c4c(c3c2)CCCC4)c(OC)c1 | nt | 21µM* | nt | 21µM* | nt | nt
C/C(=N\Nc1nc(-c2ccccc2O)nc2ccccc12)c1ccccc1 | 15% | 7.3µM* | 31 | ? | 16% | ?
CCc1cccc(CC)c1N1C(=O)C2=C(SCCCS2)C1=O | nt | ? | -4 | ? | nt | nt
CCCCc1nnc(NC(=O)CSCc2cc(=O)n3cc(C)sc3n2)s1 | 0% | 10% | -6 | -5% | 0% | 3%
CCC(CC)Nc1ccc(C(CC(N)=O)NC(=O)Cc2cccc3ccccc23)cc1[N+](=O)[O-] (centres undefined) | -1% | -3% | 20 | -2% | ? | 12%
COc1ccc2c(c1)[C@]1(C)CCC(=O)C[C@H]1CC2 | nt | -24% | nt | -12% | nt | nt
NC(N)=NC(N)=Nc1ccc(SC(F)(F)F)cc1 | 1% | 9.2µM* | -20 | 10µM* | 2% | ?
Cc1ccc(S(=O)(=O)N/N=C\c2ccccc2OCc2ccccc2)cc1 | -5% | 18µM* | -12 | ? | -2% | -1%
N#Cc1cccc(NC(=O)CNc2cc(S(=O)(=O)N3CCOCC3)ccc2N2CCCC2)c1 | 4% | 23µM* | ? | ? | -5% | ?
O=S(=O)(Nc1ccc(-c2ccc(N3CCCCCC3)nn2)cc1)c1ccc(C(F)(F)F)cc1 | nt | ? | nt | 12µM* | nt | nt
Cc1ccccc1CC1(CO)CCCN(Cc2ccc(C#CC(C)(C)O)cc2)C1 (centres undefined) | -6% | ? | -29 | ? | 2% | ?
Cc1ccc(NC(=O)C2C3CC4OC(=O)C2C4C3)cc1Cl (centres undefined) | 1% | -22% | 16 | -5% | 3.7µM* | 5%
O=C(Nc1ccc2nc3n(c(=O)c2c1)CCCCC3)c1cc([N+](=O)[O-])ccc1F | 16µM* | 2.6µM* | -93* | 6.5µM* | 15µM* | ?
